Consider 30 molecules from PubChem BioAssay (NCI).

Holding throughout (experiment): NCI-60 one-dose screen, 48 h (100 = growth as untreated, 0 = no growth, -100 = all killed)
What all share (conditions): 10 µM

The subject of assay [1] is SR leukemia.
The subject of assay [2] is RPMI-8226 leukemia.
Assay [3] has as its system OVCAR-8 ovarian.
Assay [4] deals with OVCAR-5 ovarian.
Assay [5] deals with OVCAR-4 ovarian.
The test system of assay [6] is SK-OV-3 ovarian.
Assay [7] concerns IGROV1 ovarian.
In assay [8] the test system is OVCAR-3 ovarian.
The subject of assay [9] is HS 578T breast.
Assay [10] relates to NCI/ADR-RES ovarian.

The panel holds about 83,000 compounds, 20% with a hit somewhere; the sample as a whole holds those more often.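 Testing used 96-well plates and a 48-hour single-concentration exposure. Example: -40 means 40% of the starting cells died.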 Unmarked numbers belong to inactive results. Calls of active or inactive are those of the source. Rule for the calls: active = growth percent below 10; inactive = the rest.

For `CC1OC(Oc2c(-c3ccc(O)c(O)c3)oc3cc(O)cc(O)c3c2=O)C(O)C(O)C1O` (configuration not stated), the growth is 106% in [1]; 105% in assay [2]; 106% in [3]; 108% in assay [4]; 105% in [5]; 108% in [6]. Further, the growth was 107% in [7], 103% in assay [8], 105% in [9] and 111% in assay [10].

Consider `O=C(O)C(c1ccccc1)C(O)c1ccccc1` (configuration not stated), for which the growth was 94.6% in [1]; 101% in assay [2]; 99.4% in assay [3]; 103% in assay [4]; 120% in assay [5]; 99.9% in assay [6]. In addition, the growth in assay [7] was 101%; in assay [8], 116%; in assay [9], 100%; in [10], 107%.

With `Oc1ccccc1-c1nnco1`, the growth in [1] is 90.4%; in assay [2], 86.8%; in assay [3], 98.9%; in assay [4], 107%; in [5], 83.1%; in assay [6] it was 91.1%. Further, the growth was 86.3% in assay [7], 101% in assay [8], 45.1% in assay [9] and 93.1% in [10].

Take `CC(CC(=O)c1ccccc1)c1ccccc1` (configuration not stated): the growth in assay [1] is 101%; in assay [2], 104%; in [3], 102%; in [4] it was 113%; in assay [5], 109%; in assay [6] it was 127%. Further, the growth is 101% in [7], 116% in [8], 118% in assay [9] and 118% in assay [10].

Take `Cc1cc(C(O)(c2ccc(Nc3ccccc3)cc2)c2ccc(Nc3ccc(S(=O)(=O)O)cc3)cc2)ccc1N` (configuration not stated): the growth was 7.14% (active) in [1]; -28.8% (active) in [2]; 6.11% (active) in [3]; -65.8% (active) in [4]; -5.82% (active) in assay [5]; 31.3% in [6]. Besides, the growth is 5.51% (active) in assay [7], -29.1% (active) in [8], 1.91% (active) in assay [9] and 18.8% in assay [10].

On to `Cc1ccc(C(=O)NC2c3ccccc3Oc3ccccc32)cc1`, for which the growth in [1] was 26.6%; in assay [2], 78.9%; in assay [3] it was 48.6%; in [4] it was 80.6%; in assay [5] it was 64.7%; in assay [6], 48.3%. In addition, the growth was 50.8% in assay [7], 31.6% in assay [8], 46.5% in [9] and 55% in [10].

Take `N=c1c(C(=O)OCc2ccccc2)ncc(CCl)n1O`: the growth is 82.6% in [1]; 76.8% in assay [2]; 101% in [3]; 103% in assay [4]; 91.3% in assay [5]; 107% in assay [6]. Besides, the growth in assay [7] is 95%; in [8], 99.1%; in assay [9], 114%; in assay [10], 105%.

As for `O=c1cc(-c2ccccc2)[nH]c(=S)[nH]1`, the growth in assay [1] is 91.9%; in assay [2] it was 89.6%; in assay [3], 111%; in assay [4], 98.4%; in assay [5] it was 110%; in assay [6], 113%. Further, the growth is 104% in assay [7], 106% in assay [8], 103% in assay [9] and 101% in assay [10].

For `S=c1[nH]ccn1-c1ccccc1Cl`, the growth is 101% in assay [1]; 95.6% in assay [2]; 105% in assay [3]; 114% in assay [4]; 103% in [5]; 111% in [6]. The growth was 108% in assay [7], 98.2% in assay [8], 142% in assay [9] and 115% in [10].

Consider `O=c1[nH]n(-c2ccccc2)c(=O)cc1Cl`, for which the growth in assay [1] was 87.8%; in assay [2] it was 97.5%; in [3], 101%; in assay [4], 104%; in [5], 112%; in [6] it was 103%. Moreover, the growth was 102% in assay [7], 108% in [8], 111% in assay [9] and 107% in assay [10].

With `Nc1nc(N)c(N=Nc2ccc(C(=O)O)cc2)c(N)n1`, the growth in [1] was 109%; in [2], 95.1%; in assay [3], 104%; in assay [4], 101%; in assay [5], 105%; in [6], 111%. Moreover, the growth in assay [7] is 100%; in assay [8], 130%; in assay [9] it was 102%; in [10] it was 101%.

Consider `Cc1ccc(C(=O)N/N=C/c2ccc3c(c2)OCO3)cc1`, for which the growth is 78% in assay [1]; 94.3% in assay [2]; 102% in assay [3]; 103% in assay [4]; 99.5% in assay [5]; 93.4% in assay [6]. Also, the growth in [7] is 105%; in assay [8], 116%; in assay [9], 115%; in assay [10], 91.3%.

In the case of `OC(c1ccccn1)C(O)c1ccccn1` (configuration not stated), the growth is 98.7% in [1]; 108% in [2]; 102% in assay [3]; 90.7% in [4]; 107% in assay [5]; 103% in assay [6]. The growth in assay [7] is 97.9%; in assay [8] it was 113%; in [9], 111%; in assay [10], 111%.

For the molecule `CCOC(=O)Nc1nn[nH]n1`, the growth in [1] was 103%; in assay [2] it was 106%; in assay [3], 111%; in assay [4] it was 92.3%; in assay [5] it was 111%; in assay [6], 116%. For the same molecule, the growth in assay [7] is 110%; in assay [8] it was 103%; in [9], 93.7%; in assay [10] it was 103%.

Consider `COc1ccc(OC)c(/C=C2\CCc3ccccc3C2=O)c1`, for which the growth in assay [1] was 31.6%; in assay [2], 35.7%; in [3] it was 65.4%; in assay [4], 72.9%; in assay [5], 70.9%; in assay [6], 53%. Also, the growth in assay [7] is 50.9%; in assay [8], 9.47% (active); in [9], 45.4%; in assay [10], 17.8%.

As for `CC1(C)OC(=O)C(c2ccsc2)C(=O)O1`, the growth is 103% in assay [1]; 103% in assay [2]; 109% in assay [3]; 105% in [4]; 102% in [5]; 106% in assay [6]. Further, the growth is 103% in assay [7], 106% in assay [8], 99% in [9] and 97.7% in assay [10].

In the case of `CC1CC(O)C2C3(C)CCCC2(COC3=O)C12CCC1(CCOC1=O)O2` (configuration not stated), the growth in assay [1] is 114%; in [2], 117%; in [3], 127%; in assay [4], 104%; in [5] it was 103%; in assay [6], 105%. The growth in [7] is 113%; in [8], 110%; in assay [9], 99%; in assay [10], 111%.

Regarding `CC(C)C(C#N)(C(C)C)C(C)C`, the growth in assay [1] was 89.8%; in [2], 96.5%; in assay [3], 109%; in assay [4], 108%; in assay [5] it was 109%; in assay [6], 109%. Further, the growth was 103% in [7], 107% in [8], 106% in assay [9] and 104% in assay [10].

On to `COc1cc([C@@H]2c3cc4c(cc3[C@H](O)[C@H]3COC(=O)[C@H]23)OCO4)cc(OC)c1OC`, for which the growth is -1.68% (active) in assay [1]; 29.7% in assay [2]; 12.9% in assay [3]; 40% in assay [4]; 26.9% in assay [5]; 24.4% in [6]. For the same molecule, the growth in assay [7] is 31.6%; in assay [8] it was -42.8% (active); in assay [9] it was 26.9%; in [10], 4.7% (active).

Take `NC(C(=O)O)C(O)c1ccco1` (configuration not stated): the growth is 112% in assay [1]; 101% in assay [2]; 103% in [3]; 108% in assay [4]; 114% in assay [5]; 107% in assay [6]. The growth in assay [7] was 124%; in [8], 117%; in [9] it was 107%; in [10], 112%.

For the molecule `CCCCC(CC)COC(C)=O` (configuration not stated), the growth is 103% in assay [1]; 110% in assay [2]; 102% in assay [3]; 103% in assay [4]; 100% in [5]; 101% in [6]. In addition, the growth in [7] was 112%; in [8], 105%; in assay [9], 106%; in [10], 99.2%.

With `CC(=O)Cc1ccc(-c2ccccc2)cc1`, the growth in assay [1] is 102%; in [2], 97.5%; in assay [3], 104%; in assay [4] it was 112%; in assay [5], 109%; in assay [6] it was 108%. Besides, the results for the growth in assay [8], in assay [9] and in assay [10] were 113%, 99.4% and 103%, respectively.

With `COc1cccc(O)c1O`, the growth was 29.9% in assay [1]; 89.2% in assay [2]; 86.2% in [3]; 101% in assay [4]; 96.3% in assay [5]; 76.9% in assay [6]. Further, the growth is 96.4% in assay [7], 6.36% (active) in assay [8] and 85.6% in assay [10].

`CC(C)CCCC(=O)O`: the growth is 89.4% in [1]; 105% in assay [2]; 114% in assay [3]; 100% in [4]; 96.8% in assay [5]; 108% in assay [6]. Also, the growth is 104% in assay [7], 114% in [8] and 109% in assay [10].

Take `CN(C)C(C)(C)CC(C)(C)C`: the growth in assay [1] was 93.5%; in assay [2], 110%; in assay [3] it was 109%; in [4] it was 102%; in assay [5] it was 108%; in assay [6] it was 109%. Also, the growth is 106% in assay [7], 100% in assay [8] and 103% in assay [10].

For `C=CCNc1ccccc1`, the growth in [1] is 96.9%; in assay [2], 92.8%; in assay [3] it was 107%; in [4], 106%; in assay [5], 94%; in [6], 101%. In addition, the growth in assay [7] is 115%; in assay [8], 116%; in assay [10] it was 114%.

With `CC1(c2ccccc2)NC(=O)NC1=O` (configuration not stated), the growth in assay [1] was 102%; in [2], 105%; in [3], 103%; in assay [4] it was 109%; in assay [5] it was 115%; in assay [6], 107%. Also, the growth in assay [7] is 105%; in [8] it was 121%; in assay [10], 114%.

Consider `NCCC(=O)c1ccc(Cl)cc1`, for which the growth in [1] is 93.8%; in assay [2] it was 110%; in [3] it was 101%; in assay [4] it was 118%; in assay [5], 110%; in [6], 95.7%. Also, the growth in assay [7] was 117%; in assay [8], 105%; in assay [9] it was 109%; in assay [10], 103%.

`CCCCC1(CC)COC(CCC)OC1` (configuration not stated): the growth in assay [1] was 106%; in assay [2], 102%; in assay [3] it was 101%; in assay [4], 95.9%; in assay [5], 115%; in assay [6], 104%. Further, the growth in assay [7] was 129%; in assay [8], 108%; in assay [10] it was 105%.

Take `CN(c1ccccc1)c1ncnc2c1ncn2C`: the growth is 98.2% in assay [1]; 106% in assay [2]; 102% in assay [3]; 121% in assay [4]; 103% in assay [5]; 105% in [6]. The growth in assay [7] was 118%; in [8], 111%; in assay [10], 105%.
